Key:
Assay in all cases: PBM binding z-score (relative to random genomic background probes); higher = stronger binding; sequences stand for … in GC…GCGATTGACAGCGTAGAATGAAGG
[1] = tested on: FXR:RXRa (NR concentration 270 nM, RXRa partner concentration 90 nM)
Method in brief: (§1)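 Antibodies against each partner of ligand-free nuclear receptor dimers (one per run) detected binding on custom Agilent 4×180K protein-binding microarrays after 1 h incubation. The double-stranded probes had 34-nt variable regions carrying direct-repeat seeds, single-nucleotide variants, half-site ablations and random human genomic background sequences. Binding z-scores, from regression-normalized fluorescence, use the random background probes as reference.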

[2] = tested on: LXRa:RXRa (NR concentration 270 nM, RXRa partner concentration 90 nM)
Method in brief: as §1

[3] = tested on: LXRa homodimer (NR concentration 270 nM)
Method in brief: as §1

[4] = tested on: LXRb:RXRa (NR concentration 270 nM, RXRa partner concentration 90 nM)
Method in brief: as §1

[5] = tested on: LXRb homodimer (NR concentration 270 nM)
Method in brief: as §1

[6] = tested on: PPARa:RXRa (NR concentration 270 nM, RXRa partner concentration 90 nM)
Method in brief: as §1

[7] = tested on: PPARg:RXRa (NR concentration 180 nM, RXRa partner concentration 90 nM)
Method in brief: as §1

[8] = tested on: PPARg:RXRa 270nM:90nM, anti-RXR (NR concentration 270 nM, RXRa partner concentration 90 nM)
Method in brief: as §1

[9] = tested on: PPARg:RXRa 30nM:10nM, anti-RXR (NR concentration 30 nM, RXRa partner concentration 10 nM)
Method in brief: as §1

[10] = tested on: PPARg:RXRa 90nM:30nM, anti-RXR (NR concentration 90 nM, RXRa partner concentration 30 nM)
Method in brief: as §1

[11] = tested on: PPARg:RXRa DBDmut IVT, anti-RXR (DBD mutation: RXRa K156A/R161A, NR concentration 270 nM, RXRa partner concentration 90 nM)
Method in brief: as §1

[12] = tested on: PPARg:RXRa IVT, anti-PPARg (NR concentration 270 nM, RXRa partner concentration 90 nM)
Method in brief: as §1

[13] = tested on: PPARg DBDmut:RXRa IVT, anti-PPARg (DBD mutation: PPARg1 K132A/R137A, NR concentration 270 nM, RXRa partner concentration 90 nM)
Method in brief: as §1

[14] = tested on: PPARg DBDmut IVT, anti-PPARg (DBD mutation: PPARg1 K132A/R137A, NR concentration 270 nM)
Method in brief: as §1

[15] = tested on: PPARg homodimer (NR concentration 180 nM)
Method in brief: as §1

[16] = tested on: PXR:RXRa (NR concentration 270 nM, RXRa partner concentration 90 nM)
Method in brief: as §1

[17] = tested on: PXR homodimer (NR concentration 270 nM)
Method in brief: as §1

[18] = tested on: RARa:RXR (NR concentration 270 nM, RXRa partner concentration 90 nM)
Method in brief: as §1

[19] = tested on: RARa homodimer (NR concentration 270 nM)
Method in brief: as §1

[20] = tested on: RARb:RXRa (NR concentration 270 nM, RXRa partner concentration 90 nM)
Method in brief: as §1

Row | Sequence | PBM binding z-score [1] | PBM binding z-score [2] | PBM binding z-score [3] | PBM binding z-score [4] | PBM binding z-score [5] | PBM binding z-score [6] | PBM binding z-score [7] | PBM binding z-score [8] | PBM binding z-score [9] | PBM binding z-score [10] | PBM binding z-score [11] | PBM binding z-score [12] | PBM binding z-score [13] | PBM binding z-score [14] | PBM binding z-score [15] | PBM binding z-score [16] | PBM binding z-score [17] | PBM binding z-score [18] | PBM binding z-score [19] | PBM binding z-score [20]
1 | CTCGAAAGGTCGGTTGAGGTGAATATACGGATAA | 2.5 | 2.04 | 0.0954 | 1.76 | 0.0541 | 3.15 | 0.944 | 1.6 | 0.365 | 1.15 | -0.113 | 1.11 | 0.319 | 0.349 | 0.741 | 3.62 | 0.148 | 2.94 | 0.256 | 3.27
2 | GCTCTTAGTTGAAAGGGCAACCGAATGATTCTCG | 0.354 | 0.538 | 0.194 | 0.812 | -0.185 | 1.77 | 0.987 | 2.26 | 0.632 | 1.71 | 0.37 | 0.474 | 0.11 | -0.335 | 0.85 | 0.654 | -0.0314 | 1.47 | -0.318 | 2.08
3 | CCGACTGGGGCATAAGATTACCATAAGCCAGCCC | -0.495 | -0.33 | -0.319 | -0.411 | -1.33 | 0.114 | 1.12 | 0.921 | -0.305 | 0.461 | 3.26 | 1.75 | -0.988 | -1.17 | 0.089 | -0.666 | -0.41 | -0.621 | -0.486 | 0.112
4 | TCTTGTAGATCAAGCGGGTTAAGAAAGCCTGAGT | 0.257 | 0.0631 | -0.461 | 0.225 | -0.187 | 0.817 | -0.599 | 1.1 | 2.23 | 1.81 | 1.69 | 0.202 | -0.333 | -0.182 | -0.174 | 0.313 | -0.037 | 0.0624 | -0.21 | 0.093
5 | ACAGACAGGTGATGAAGGTAACCCAGGCTATCAT | -0.0743 | -0.103 | -0.116 | -0.241 | -0.475 | 0.302 | 0.814 | 0.0501 | 0.126 | -0.204 | -0.12 | 0.789 | 0.463 | 0.0514 | 0.225 | -0.103 | -0.0491 | 0.412 | -0.333 | 0.413
6 | AGAACGAGGGCAATCAGTTGATAGCACGGGTGGC | 0.397 | 0.342 | -0.0973 | 0.0776 | 0.0962 | 1.68 | 1.44 | 1.15 | 0.168 | 0.658 | 3.4 | 3.01 | 0.487 | -0.148 | -0.207 | 1.03 | 1.55 | 0.384 | -0.0136 | 2.09
7 | TCATATAGGTAAATGCTAGGTGAAAGACCGATCT | 1.17 | 1.12 | 0.232 | 0.72 | -0.0647 | 1.48 | 1.22 | 2.38 | 3.79 | 2.96 | 3.73 | 2.45 | 1.16 | 1.31 | 1.02 | 0.594 | 0.174 | 0.931 | 0.867 | 0.44
8 | CAAACTATGTCAAGAGGTCAAAGTCCGCTTCCCG | 5.04 | 5.63 | 5.89 | 4.97 | 2.01 | 5.33 | 5.62 | 6.27 | 4.55 | 6 | 4.61 | 4.88 | 1.22 | 0.601 | 4.01 | 5.64 | 2.84 | 6.21 | 2.09 | 4.3
9 | GCTAGCAAGCCATTTGGGTCACTCAATGACGGGC | -0.28 | -0.493 | -0.817 | -0.134 | -0.898 | 1.15 | 0.614 | 0.042 | -0.634 | -0.546 | 0.501 | 1.28 | -0.713 | -0.878 | -0.494 | 0.0188 | -0.796 | 0.479 | -0.835 | 0.979
10 | CAAACTAGGTCACCGGAAGATCAAAGTCCGCATG | 4.71 | 3.6 | 0.641 | 2.62 | 0.598 | 5.66 | 9.41 | 7.49 | 5.48 | 7.48 | 8.57 | 9.02 | 7.41 | 5.5 | 6.16 | 2.27 | 0.35 | 3.33 | 1.83 | 4.28
